34 compounds from the supplement of paper PMC13380429 can be followed below.

SMILES strings stand for the structures.

For the first test, the system named is Vero E6 infected with SARS-CoV-2. Briefly: morphology score (similarity to uninfected cells); higher = more like uninfected cells. The following applies: 24 h.
The compound `O=C1NC(=O)c2c1c1c3ccccc3n3c1c1c2c2ccccc2n1C1CCC3O1` (10 µM) showed a morphology score of -0.0614. On the same count and under the same terms, for `Cn1cc(-c2ccc3nnc(Sc4ccc5ncccc5c4)n3n2)cn1` (10 µM) the value was 0.144. On the same count and under the same terms, for `C[C@@H]1CC[C@H]2[C@@H](C)C(=O)O[C@@H]3O[C@@]4(C)CC[C@@H]1[C@]32OO4` [artemisinin] (10 µM) the value was -0.0301. Still for that read-out and setting: with `COC(=O)Nc1ccc2[nH]cc(CCNC(C)=O)c2c1` (10 µM) the figure was 0.0711; with `CC(C)(C)n1nc(-c2cccc3ccccc23)c2c(N)ncnc21` [1-naphthyl-PP1] (0.833333 µM), 0.129.

The next test has the same test system. Nature of the test: SARS-CoV-2 infection rate relative to infected DMSO; higher = more infection, active = 60 or less. The following applies: 24 h.
As for `O=C(O)c1ccccc1S` [o-mercapto-benzoic-acid] (10 µM), the SARS-CoV-2 infection rate is 101% (inactive). Same read-out and setting: with `CN1CCC[C@@H]1CCO[C@](C)(c1ccccc1)c1ccc(Cl)cc1` [clemastine] (10 µM) the figure was 26.5% (active). The same measure, in the same setting: for `COc1ccc(CCN(C)CCc2ccc(OC)c(OC)c2)cc1OC` (10 µM) the value was 103% (inactive); for `Cc1noc(C)c1-c1cc(O)cc([C@@H](O)c2ccccc2)c1` (10 µM), 104% (inactive); for `COc1cc(/C=C2\CCC/C(=C\c3ccc(O)c(OC)c3)C2=O)ccc1O` [cyclovalone] (10 µM), 93% (inactive). The same measure, in the same setting: for `CCN(CC)CCCC(C)Nc1ccnc2cc(Cl)ccc12` (centres undefined) [chloroquine] (10 µM) the value was 57.5% (active); for `COC(=O)CC[C@@H]1N=C(c2ccccn2)c2cc(Br)ccc2-n2c(C)cnc21` [remimazolam] (10 µM), 95% (inactive). In the case of `O=C(Nc1cc(C(F)(F)F)cc(C(F)(F)F)c1)Nc1c(Br)cc(Br)cc1-c1nnn[nH]1` (10 µM), the SARS-CoV-2 infection rate was 104% (inactive). The same measure, in the same setting: with `OCCCNc1cc(-c2ccnc(Nc3cccc(Cl)c3)n2)ccn1` (10 µM) the figure was 98% (inactive). Same read-out and setting: with `N#CC(Cc1ccc(O)cc1)c1ccc(O)cc1` (centres undefined) [diarylpropionitrile] (10 µM) the figure was 99% (inactive); with `O=C(O)CNC(=O)c1ccccc1I` [2-iodohippuric-acid] (10 µM), 110% (inactive); with `Cc1csc2c(N[C@@H](C)CN3CCN(S(=O)(=O)c4ccc(Cl)c(Cl)c4)CC3)ncnc12` [LPA2-antagonist-1] (10 µM), 100% (inactive). The same measure, in the same setting: for `NCCCCCC(=O)O` [aminocaproic-acid] (10 µM) the value was 89.5% (inactive); for `O=C1C=CC(=O)C2=C1C1c3ccccc3C2c2ccccc21` (10 µM), 102% (inactive); for `CCc1cc2c(cc1CC)CC(NC[C@H](O)c1ccc(O)c3[nH]c(=O)ccc13)C2` [indacaterol] (10 µM), 114% (inactive). As to `NCCc1c[nH]c2ccc(O)cc12` [serotonin] (10 µM), the SARS-CoV-2 infection rate is 108% (inactive). With `Cc1c(Cc2ccc3ccccc3n2)c2cc(F)ccc2n1CC(=O)O` (10 µM), the SARS-CoV-2 infection rate is 102% (inactive). Same read-out and setting: for `CC(C)(C)c1ccc(-c2nc3c(N4CCN(Cc5ccc6nccnc6c5)CC4)cccc3[nH]2)cc1` (0.833333 µM) the value was 102% (inactive). In the case of `CN(C)CC[C@@]1(c2ccc(Cl)cc2)Cc2ccccc2C(=O)O1` (racemic) (10 µM), the SARS-CoV-2 infection rate is 106% (inactive). With `Nc1ncnc2c1nc(Br)n2[C@@H]1O[C@@H]2COP(=O)(O)O[C@H]2[C@H]1O` [8-bromo-cAMP] (10 µM), the SARS-CoV-2 infection rate is 102% (inactive). Still for that read-out and setting: with `Cc1cc(N2CCN([C@@H]3CN[C@H](C(=O)N4CCSC4)C3)CC2)n(-c2ccccc2)n1` [teneligliptin] (10 µM) the figure was 112% (inactive).

For `N[C@@H](CCNCc1ccc(Cl)cc1)C(=O)N1CCCCC1` (10 µM), the SARS-CoV-2 infection rate was 107% (inactive). As to `COC(=O)C1=CO[C@@H](O)[C@@H]2C(CO)=CC[C@H]12` [genipin] (10 µM), the SARS-CoV-2 infection rate was 112% (inactive). Turning to `CCCCS(=O)(=O)N[C@@H](Cc1ccc(OCCCCC2CCNCC2)cc1)C(=O)O` [tirofiban] (10 µM), the SARS-CoV-2 infection rate was 110% (inactive). As to `CCN(CC)CCOC(=O)c1ccc(N)cc1` [procaine] (10 µM), the SARS-CoV-2 infection rate is 115% (inactive).

For the compound `CCc1cc2c(s1)-n1c(C)nnc1CN=C2c1ccccc1Cl` [etizolam] (10 µM), the SARS-CoV-2 infection rate is 103% (inactive). On the same count and under the same terms, for `COc1nccc(-c2c(-c3ccc(F)cc3)ncn2C2CCNCC2)n1` (10 µM) the value was 98.5% (inactive); for `N[C@@H](Cc1ccc(O)cc1)C(=O)NCC(=O)NCC(=O)O` (10 µM), 114% (inactive); for `Nc1ncnc2c1ncn2[C@@H]1O[C@H](CO)C[C@H]1O` [cordycepin] (10 µM), 112% (inactive).
